Source: PubChem BioAssay (EPA / NIEHS)
The source made the active and inactive calls. Rule for the calls: active = hit-call score of the fitted dose curve at least 0.9, where 1 is the maximum; inactive = score below 0.9.

Assays:
[1] = ATG_M_32_CIS: Attagene CIS-FACTORIAL HepG2 Assay for M32 Transcription Factor (Internal Marker) (AID 2282949); conditions: HepG2 Attagene cis-factorial M32 reporter, mRNA; actives raise or lower the signal;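 note: background control marker of the multiplexed CIS panel rather than a real target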
Procedure, shortened: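 Using DMSO as baseline, bidirectional curve fits were applied to reporter mRNA signals. These came from transiently transfected HepG2 cells exposed for 24 h, with RNA analysed by RT-PCR, FAM primer extension, HpaI digestion and CE.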

[2] = ATG_M_06_CIS: Attagene CIS-FACTORIAL HepG2 Assay for M06 Transcription Factor (Internal Marker) (AID 2282950); conditions: HepG2 Attagene CIS-FACTORIAL M06 internal marker reporter; actives raise or lower the signal
Procedure, shortened: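 HepG2 liver cells, 24 h exposure. Reporter transcripts from transfected cis-element constructs quantified by RT-PCR/capillary electrophoresis fluorescence. Bidirectional curve fit against DMSO.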

[3] = molecular target: Hepatocyte nuclear factor 6 (Homo sapiens) (UniProt Q9UBC0); assay: ATG_HNF6_CIS: Attagene CIS-FACTORIAL HepG2 Assay for human Hepatocyte Nuclear Factor 6 (HNF6) (AID 2282952); conditions: HepG2 Attagene cis-factorial HNF6 reporter transcription; actives raise or lower the signal
Procedure, shortened: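 Endogenous factor activity read in transiently transfected HepG2 via promoter-regulated reporter transcripts. RNA harvested 24 h post-dosing, reverse-transcribed, PCR-amplified, FAM-labelled, HpaI-digested and resolved by capillary electrophoresis; fitted in both directions against DMSO.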

[4] = molecular target: Heat shock factor protein 1 (Homo sapiens) (UniProt Q00613); assay: ATG_HSE_CIS: Attagene CIS-FACTORIAL HepG2 Assay for human Heat Shock Transcription Factor 1 (HSE) (AID 2282953); conditions: HepG2 HSE cis-reporter, Attagene RNA transcription; actives raise or lower the signal
Procedure, shortened: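 Endogenous transcription factor activity captured via cis-promoter reporter units transfected into HepG2; treatment lasted 24 h. Fluorescence intensity of reporter fragments analysed with bidirectional curve fitting, DMSO baseline.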

[5] = ATG_MRE_CIS: Attagene CIS-FACTORIAL HepG2 Assay for human Metal Responsive Element (MRE) (AID 2282954); conditions: HepG2 MRE cis-reporter transcription, Attagene multiplex; actives raise or lower the signal
Procedure, shortened: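 Multiplexed cis-reporter assay in human HepG2 liver cells, 24 h incubation with test chemical. Reporter transcripts measured by RT-PCR and capillary electrophoresis; values from bidirectional curve fitting versus DMSO.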

[6] = ATG_PBREM_CIS: Attagene CIS-FACTORIAL HepG2 Assay for human Phenobarbital-responsive Enhancer Module (PBREM) (AID 2282955); conditions: HepG2 PBREM cis-reporter, Attagene multiplexed transcription; actives raise or lower the signal
Procedure, shortened: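 Fluorescence of labelled reporter cDNA fragments, resolved by capillary electrophoresis, gives mRNA induction in transfected HepG2 cells treated for 24 h; DMSO serves as negative control and baseline.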

[7] = molecular target: Paired box protein Pax-6 (Homo sapiens) (UniProt P26367); assay: ATG_Pax6_CIS: Attagene CIS-FACTORIAL HepG2 Assay for human Paired Box 6 (PAX6) (AID 2282956); conditions: HepG2 CIS-FACTORIAL PAX6 reporter transcription, RNA readout; actives raise or lower the signal
Procedure, shortened: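 Read-out is reporter transcript level, measured by RT-PCR with fluorescent primer extension and capillary electrophoresis after 24 h dosing of transfected HepG2 cells. Activity in either direction fitted relative to DMSO control.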

[8] = ATG_PXRE_CIS: Attagene CIS-FACTORIAL HepG2 Assay for human Pregnane X Receptor Element (PXRE) (AID 2282957); conditions: HepG2 Attagene CIS-FACTORIAL PXRE reporter, mRNA; actives raise or lower the signal
Procedure, shortened: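 Reporter transcripts under endogenous PXR-responsive cis-regulation quantified from total RNA of transfected HepG2 cells 24 h post-dosing, via RT-PCR with fluorescent primer extension and capillary electrophoresis. Gain or loss of signal fitted against DMSO baseline.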

[9] = ATG_PPRE_CIS: Attagene CIS-FACTORIAL HepG2 Assay for human Peroxisome Proliferator-activated Response Element (PPRE) (AID 2282958); conditions: HepG2 PPRE cis-element reporter, Attagene transcription factor profiling; actives raise or lower the signal
Procedure, shortened: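 Cells are first transfected transiently with the multiplexed reporter library, then dosed for 24 h. Total RNA is reverse-transcribed, amplified, fluorescently end-labeled and HpaI-cut before capillary electrophoresis; activity is fitted bidirectionally against DMSO controls.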

[10] = ATG_RORE_CIS: Attagene CIS-FACTORIAL HepG2 Assay for human RAR-related Orphan Receptor Element (RORE) (AID 2282959); conditions: HepG2 Attagene cis-factorial RORE reporter, mRNA; actives raise or lower the signal
Procedure, shortened: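 Cells were HepG2 carrying transfected cis-regulated reporter constructs, dosed for 24 hours. Total RNA was reverse-transcribed and reporter cDNA amplified, fluorescently labeled and sized by capillary electrophoresis. Activity was fitted bidirectionally relative to DMSO.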

[11] = ATG_Sox_CIS: Attagene CIS-FACTORIAL HepG2 Assay for human SRY-box transcription factor (SOX) (AID 2282960); conditions: HepG2 Attagene cis-factorial SOX reporter, mRNA; actives raise or lower the signal
Procedure, shortened: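 Transient MRTU transfection of HepG2; 24 h compound incubation; TriZol RNA, oligo(dT) RT, PCR, 6-FAM primer extension, HpaI cut, CE. Bidirectional fit, DMSO = baseline.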

[12] = molecular target: Transcription factor Sp1 (Homo sapiens) (UniProt P08047); assay: ATG_Sp1_CIS: Attagene CIS-FACTORIAL HepG2 Assay for human Specificity Protein 1 (Sp1) (AID 2282961); conditions: HepG2 Sp1 cis-reporter transcription, actives raise or lower the signal
Procedure, shortened: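 Endogenous Sp1 activity was gauged in human liver HepG2 cells bearing transfected reporter units under a cis-regulating promoter. After 24 h dosing, reporter mRNA was quantified by RT-PCR with capillary electrophoresis, and activity fitted bidirectionally versus DMSO.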

[13] = ATG_SREBP_CIS: Attagene CIS-FACTORIAL HepG2 Assay for human Sterol Regulatory Element Binding (SREBP) (AID 2282962); conditions: HepG2 Attagene cis-factorial SREBP reporter, mRNA; actives raise or lower the signal
Procedure, shortened: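 Endogenous SREBP activity read as cis-element-driven reporter transcript in transiently transfected HepG2, 24 h post-dosing; quantified via RT-PCR plus capillary electrophoresis of fluorescent fragments. Gain or loss of signal fitted relative to DMSO baseline.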

[14] = molecular target: Signal transducer and activator of transcription 3 (Homo sapiens) (UniProt P40763); assay: ATG_STAT3_CIS: Attagene CIS-FACTORIAL HepG2 Assay for human Signal Transducer and Activator of Transcription 3 (STAT3) (AID 2282963); conditions: HepG2, Attagene cis-factorial STAT3 reporter transcription; actives raise or lower the signal
Procedure, shortened: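 Cis-factorial format: endogenous transcription factors in HepG2 drive transfected reporter units. After 24 h treatment, reporter RNA was reverse-transcribed, amplified, FAM-labelled and HpaI-digested before CE analysis; activity scored in both directions against DMSO.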

[15] = ATG_TA_CIS: Attagene CIS-FACTORIAL HepG2 Assay for human TA Basal Promoter (AID 2282964); conditions: HepG2 Attagene CIS-factorial TA basal promoter reporter; actives raise or lower the signal
Procedure, shortened: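 Fluorescence from labelled RT-PCR reporter fragments, separated by capillary electrophoresis, gives the signal. Cells: HepG2 transiently carrying multiple reporter units, 24 h chemical dosing. Gain or loss relative to DMSO.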

[16] = ATG_TCF_b_cat_CIS: Attagene CIS-FACTORIAL HepG2 Assay for human T-Cell-Factor with beta-catenin (TCF/b-cat) (AID 2282965); conditions: HepG2 TCF/beta-catenin cis-reporter transcription, actives raise or lower the signal
Procedure, shortened: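 Endogenous TCF/LEF activity read as reporter transcript level via RT-PCR and capillary electrophoresis fluorescence in transfected HepG2, 24 h exposure; gain or loss of signal fitted against DMSO controls.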

[17] = ATG_TAL_CIS: Attagene CIS-FACTORIAL HepG2 Assay for human TAL Basal Promoter (AID 2282966); conditions: HepG2 Attagene cis-factorial TAL promoter reporter; actives raise or lower the signal;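 note: background control endpoint measuring basal TAL promoter reporter mRNA not a specific factor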
Procedure, shortened: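 Background-control endpoint: basal TAL promoter reporter transcripts in transiently transfected HepG2, measured 24 h after dosing. Read-out by RT-PCR with fluorescent primer extension and capillary electrophoresis; gain or loss of signal fitted relative to DMSO.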

[18] = ATG_TGFb_CIS: Attagene CIS-FACTORIAL HepG2 Assay for human Transforming Growth Factor (TGF) (AID 2282967); conditions: HepG2 Attagene CIS TGFb reporter, mRNA transcription; actives raise or lower the signal
Procedure, shortened: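 Bidirectional fitting relative to DMSO gave the endpoint. Underlying data: reporter mRNA from HepG2 cells carrying transiently transfected cis-regulated reporter constructs, harvested 24 h after dosing and analyzed by RT-PCR and capillary electrophoresis.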

[19] = ATG_VDRE_CIS: Attagene CIS-FACTORIAL HepG2 Assay for human Vitamin D Receptor Element (VDRE) (AID 2282968); conditions: HepG2 VDRE cis-reporter transcription, actives raise or lower the signal
Procedure, shortened: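 Measures endogenous factor activity through cis-element-driven reporter transcripts in transiently transfected HepG2. Cells are treated 24 h; reporter mRNA is quantified by RT-PCR and capillary electrophoresis; fitting is bidirectional.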

[20] = molecular target: Hypoxia-inducible factor 1-alpha (Homo sapiens) (UniProt Q16665); assay: ATG_HIF1a_CIS: Attagene CIS-FACTORIAL HepG2 Assay for human Hypoxia Inducible Factor 1 (HIF1A) (AID 2282951); conditions: HepG2 Attagene cis-factorial HIF1a reporter transcription; actives raise or lower the signal
Procedure, shortened: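 Measures endogenous transcription-factor activity through cis-regulated reporter mRNA in HepG2. Cells dosed 24 h; transcripts quantified by RT-PCR with 6-FAM-labelled products separated by capillary electrophoresis; DMSO serves as negative control.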

Measured: AC50

Paired box protein Pax-6 (Homo sapiens), sequence (P26367 whole entry, looked up): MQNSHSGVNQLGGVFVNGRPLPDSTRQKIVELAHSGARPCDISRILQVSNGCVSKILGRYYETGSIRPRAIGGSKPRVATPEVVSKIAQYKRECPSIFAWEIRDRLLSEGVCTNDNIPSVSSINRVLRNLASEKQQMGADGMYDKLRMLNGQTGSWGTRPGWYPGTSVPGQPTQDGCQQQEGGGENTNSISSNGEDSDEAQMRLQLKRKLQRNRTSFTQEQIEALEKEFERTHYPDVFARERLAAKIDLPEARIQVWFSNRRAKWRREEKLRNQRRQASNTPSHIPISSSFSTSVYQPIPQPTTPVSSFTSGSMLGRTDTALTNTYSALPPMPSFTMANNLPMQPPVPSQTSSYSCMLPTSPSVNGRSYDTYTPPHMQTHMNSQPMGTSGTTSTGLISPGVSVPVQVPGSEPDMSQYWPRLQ
Hypoxia-inducible factor 1-alpha (Homo sapiens), sequence (Q16665 whole entry, looked up): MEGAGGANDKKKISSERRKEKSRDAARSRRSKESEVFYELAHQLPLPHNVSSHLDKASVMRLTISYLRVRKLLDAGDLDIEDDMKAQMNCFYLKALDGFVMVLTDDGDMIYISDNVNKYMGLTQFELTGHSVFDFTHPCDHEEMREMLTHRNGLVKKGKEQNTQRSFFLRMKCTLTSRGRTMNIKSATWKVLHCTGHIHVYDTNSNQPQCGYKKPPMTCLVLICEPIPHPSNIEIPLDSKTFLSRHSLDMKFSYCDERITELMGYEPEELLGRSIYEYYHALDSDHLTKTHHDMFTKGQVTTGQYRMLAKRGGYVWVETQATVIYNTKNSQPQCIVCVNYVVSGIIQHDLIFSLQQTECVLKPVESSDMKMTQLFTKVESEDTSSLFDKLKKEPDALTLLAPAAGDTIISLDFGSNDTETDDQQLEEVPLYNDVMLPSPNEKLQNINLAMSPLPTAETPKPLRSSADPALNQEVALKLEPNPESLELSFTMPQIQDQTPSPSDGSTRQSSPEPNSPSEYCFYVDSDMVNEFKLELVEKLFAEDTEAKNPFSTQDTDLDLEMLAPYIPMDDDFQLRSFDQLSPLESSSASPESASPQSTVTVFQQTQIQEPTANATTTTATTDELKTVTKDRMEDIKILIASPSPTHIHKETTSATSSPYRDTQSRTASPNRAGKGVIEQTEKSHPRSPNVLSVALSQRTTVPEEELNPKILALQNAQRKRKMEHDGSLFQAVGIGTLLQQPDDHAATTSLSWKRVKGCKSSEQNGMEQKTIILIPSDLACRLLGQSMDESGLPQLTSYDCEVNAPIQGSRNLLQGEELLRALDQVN
Heat shock factor protein 1 (Homo sapiens), sequence (Q00613 whole entry, looked up, the tested form may be a part): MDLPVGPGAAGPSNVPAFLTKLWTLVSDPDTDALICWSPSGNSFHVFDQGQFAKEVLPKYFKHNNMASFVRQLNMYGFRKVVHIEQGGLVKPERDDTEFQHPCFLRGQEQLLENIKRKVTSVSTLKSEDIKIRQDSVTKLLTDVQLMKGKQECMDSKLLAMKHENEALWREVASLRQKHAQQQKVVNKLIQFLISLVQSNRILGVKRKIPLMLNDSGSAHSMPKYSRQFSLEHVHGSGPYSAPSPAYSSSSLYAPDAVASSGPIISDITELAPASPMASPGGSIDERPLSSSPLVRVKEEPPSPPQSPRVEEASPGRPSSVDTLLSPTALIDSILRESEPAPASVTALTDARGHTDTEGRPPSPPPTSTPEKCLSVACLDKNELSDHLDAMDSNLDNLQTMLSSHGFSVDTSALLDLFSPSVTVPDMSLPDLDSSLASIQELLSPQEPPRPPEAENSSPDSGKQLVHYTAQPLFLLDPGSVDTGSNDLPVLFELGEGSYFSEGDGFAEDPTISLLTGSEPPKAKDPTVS
Signal transducer and activator of transcription 3 (Homo sapiens), sequence (P40763 whole entry, looked up): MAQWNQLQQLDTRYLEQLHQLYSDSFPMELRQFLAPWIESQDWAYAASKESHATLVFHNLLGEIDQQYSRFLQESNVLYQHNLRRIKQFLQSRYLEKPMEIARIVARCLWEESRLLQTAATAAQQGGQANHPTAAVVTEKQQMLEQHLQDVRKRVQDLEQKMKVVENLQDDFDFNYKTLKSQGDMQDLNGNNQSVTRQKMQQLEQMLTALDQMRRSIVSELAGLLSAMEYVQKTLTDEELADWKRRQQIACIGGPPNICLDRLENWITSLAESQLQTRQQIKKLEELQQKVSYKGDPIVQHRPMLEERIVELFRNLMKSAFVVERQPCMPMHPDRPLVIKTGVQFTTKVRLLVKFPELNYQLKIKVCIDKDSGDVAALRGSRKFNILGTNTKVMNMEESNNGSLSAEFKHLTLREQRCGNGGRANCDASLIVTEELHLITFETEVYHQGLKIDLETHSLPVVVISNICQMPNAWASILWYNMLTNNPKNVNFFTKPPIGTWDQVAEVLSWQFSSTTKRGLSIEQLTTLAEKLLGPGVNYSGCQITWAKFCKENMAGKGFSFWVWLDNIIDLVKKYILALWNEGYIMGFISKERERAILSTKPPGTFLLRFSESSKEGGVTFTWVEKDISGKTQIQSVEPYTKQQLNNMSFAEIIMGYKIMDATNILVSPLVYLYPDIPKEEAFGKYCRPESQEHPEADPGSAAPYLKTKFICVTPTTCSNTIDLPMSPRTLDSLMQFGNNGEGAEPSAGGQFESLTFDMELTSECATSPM
Hepatocyte nuclear factor 6 (Homo sapiens), sequence (Q9UBC0 whole entry, looked up): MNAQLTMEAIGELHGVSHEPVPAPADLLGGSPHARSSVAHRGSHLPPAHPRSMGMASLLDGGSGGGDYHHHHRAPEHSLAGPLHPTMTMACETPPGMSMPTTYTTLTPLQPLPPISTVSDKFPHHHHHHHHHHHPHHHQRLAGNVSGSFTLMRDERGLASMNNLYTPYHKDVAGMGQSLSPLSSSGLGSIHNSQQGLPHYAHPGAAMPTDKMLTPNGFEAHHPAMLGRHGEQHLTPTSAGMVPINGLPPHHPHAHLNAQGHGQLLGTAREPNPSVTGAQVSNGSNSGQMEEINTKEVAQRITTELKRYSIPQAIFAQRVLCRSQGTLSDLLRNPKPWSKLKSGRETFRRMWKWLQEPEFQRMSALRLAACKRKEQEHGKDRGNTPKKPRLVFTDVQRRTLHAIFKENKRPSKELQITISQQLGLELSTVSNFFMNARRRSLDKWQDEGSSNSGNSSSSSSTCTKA
Transcription factor Sp1 (Homo sapiens), sequence (P08047 whole entry, looked up): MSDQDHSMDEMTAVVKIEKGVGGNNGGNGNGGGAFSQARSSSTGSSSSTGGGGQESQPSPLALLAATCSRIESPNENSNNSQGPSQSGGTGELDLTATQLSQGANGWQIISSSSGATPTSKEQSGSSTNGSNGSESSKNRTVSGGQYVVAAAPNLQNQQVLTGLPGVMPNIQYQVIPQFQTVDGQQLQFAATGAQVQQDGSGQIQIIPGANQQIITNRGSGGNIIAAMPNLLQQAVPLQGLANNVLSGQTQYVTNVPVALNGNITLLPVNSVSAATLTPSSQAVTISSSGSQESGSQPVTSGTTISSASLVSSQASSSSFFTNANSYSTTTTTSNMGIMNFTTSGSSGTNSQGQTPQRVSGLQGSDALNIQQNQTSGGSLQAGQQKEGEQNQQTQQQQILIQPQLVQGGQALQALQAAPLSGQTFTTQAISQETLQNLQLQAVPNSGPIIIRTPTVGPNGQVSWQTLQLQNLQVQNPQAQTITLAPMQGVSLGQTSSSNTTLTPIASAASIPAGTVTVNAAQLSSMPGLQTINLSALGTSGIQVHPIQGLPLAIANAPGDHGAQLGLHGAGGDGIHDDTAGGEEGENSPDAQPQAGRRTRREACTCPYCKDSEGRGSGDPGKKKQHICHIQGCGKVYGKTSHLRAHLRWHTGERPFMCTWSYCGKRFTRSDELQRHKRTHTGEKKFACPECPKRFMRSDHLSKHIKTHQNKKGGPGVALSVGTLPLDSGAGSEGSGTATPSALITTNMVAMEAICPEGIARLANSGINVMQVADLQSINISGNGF

CC(C)[C@H](C(=O)OC(C#N)c1cccc(Oc2ccccc2)c1)c1ccc(OC(F)F)cc1 (some centres not stated)
inactive: [1] | [2] | [3] | [4] | [5] | [7] | [9] | [10] | [11] | [12] | [13] | [14] | [15] | [16] | [17] | [18]
active: [6] 1.18 µM | [8] 0.396 µM | [19] 1.08 µM

O=[N+]([O-])c1cc([As](=O)(O)O)ccc1O
inactive: [1] | [20] | [3] | [5] | [7] | [8] | [9] | [10] | [11] | [12] | [13] | [14] | [15] | [16] | [19]

Oc1cc(Cl)c(Cl)cc1Cl
inactive: [1] | [3] | [4] | [11] | [14] | [15] | [16] | [18]
active: [5] 63 µM | [8] 25.8 µM | [10] 46.2 µM | [12] 58.2 µM | [13] 136 µM

Cc1cc(Cl)ccc1OCCCC(=O)O
inactive: [1] | [20] | [3] | [4] | [5] | [6] | [8] | [9] | [10] | [11] | [12] | [13] | [14] | [15] | [16] | [17] | [18] | [19]

CC(C)[C@@H](Nc1ccc(C(F)(F)F)cc1Cl)C(=O)OC(C#N)c1cccc(Oc2ccccc2)c1 (some centres not stated)
inactive: [1] | [20] | [3] | [4] | [5] | [7] | [9] | [10] | [11] | [12] | [13] | [14] | [15] | [16] | [17] | [18]
active: [6] 1.43 µM | [8] 0.693 µM | [19] 0.734 µM

CC(O)(CS(=O)(=O)c1ccc(F)cc1)C(=O)Nc1ccc(C#N)c(C(F)(F)F)c1 (configuration not stated)
active: [5] 72.3 µM | [8] 3.99 µM | [19] 32.3 µM
inactive: [1] | [20] | [3] | [6] | [7] | [9] | [10] | [11] | [12] | [13] | [14] | [15] | [16] | [18]

COCC(=O)N(c1c(C)cccc1C)[C@H](C)C(=O)OC
inactive: [1] | [20] | [3] | [4] | [5] | [6] | [9] | [10] | [11] | [12] | [13] | [14] | [15] | [16] | [17] | [18] | [19]
active: [8] 27.7 µM

N#Cc1ccccc1Cl
active: [8] 26.4 µM
inactive: [1] | [20] | [3] | [4] | [5] | [7] | [9] | [10] | [11] | [12] | [13] | [14] | [15] | [16] | [17] | [18] | [19]

C=C(C)C(=O)OCCCCOC(=O)C(=C)C
inactive: [1] | [3] | [5] | [6] | [7] | [9] | [10] | [11] | [12] | [13] | [14] | [15] | [16] | [19]

O=C1C=CC(=O)c2ccccc21
inactive: [1] | [20] | [3] | [4] | [5] | [6] | [7] | [8] | [9] | [10] | [11] | [12] | [13] | [14] | [15] | [16] | [17] | [18] | [19]

N#CS
inactive: [1] | [20] | [3] | [4] | [5] | [7] | [9] | [10] | [11] | [12] | [13] | [14] | [15] | [16] | [17] | [18] | [19]

O=C(Cc1ccccc1)OCCc1ccccc1
inactive: [1] | [20] | [3] | [4] | [5] | [7] | [8] | [9] | [10] | [11] | [12] | [13] | [14] | [15] | [16] | [17] | [19]
active: [18] 115 µM

N#Cc1ccncc1
inactive: [1] | [20] | [3] | [4] | [5] | [7] | [9] | [10] | [11] | [12] | [13] | [14] | [15] | [16] | [17] | [18] | [19]
